# Assay outcomes (PubChem)
# HP1b binding inh: HP1-beta chromodomain-methylated histone interaction inhibition; Potency, µM (highest dose often 114 µM), inactives show at the top dose activity change, negative = inhibition, actives largely listed as inhibitors; 390,000 compounds, 0.56% hits; AID 540317; P83916; AlphaScreen HP1-beta / biotin-H3K9me3 peptide binding; further: potency means the concentration at half of the fitted maximal effect; nearly all actives have a fitted effect of over 70% in size
#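 HP1-beta protein (50 nM final) preincubated 30 min at room temperature with biotinylated H3(1-18)K9me3 peptide (50 nM) in PBS pH 7.4, 0.01% Tween-20, then compound added for 30 min. AlphaScreen streptavidin donor/nickel chelate acceptor beads (10 ug/mL final), 30 min dark, luminescence read.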
# G9a inh: blocks human histone lysine methyltransferase G9a. 350,000 compounds, 8.8% hits. G9a H3K9 monomethylation, AlphaScreen, 2 h. AID 504332. Potency, µM (doses to about 102 µM), for inactives: at the top dose activity, negative = inhibition, hits mostly inhibitors; further: potency means the concentration at half of the fitted maximal effect; on the % scale 0 is the no-effect control and ±100 the full control effect; nearly all actives have a fitted effect of over 75% in size
# Target sequence (Q96KQ7 913-1193 limits assumed): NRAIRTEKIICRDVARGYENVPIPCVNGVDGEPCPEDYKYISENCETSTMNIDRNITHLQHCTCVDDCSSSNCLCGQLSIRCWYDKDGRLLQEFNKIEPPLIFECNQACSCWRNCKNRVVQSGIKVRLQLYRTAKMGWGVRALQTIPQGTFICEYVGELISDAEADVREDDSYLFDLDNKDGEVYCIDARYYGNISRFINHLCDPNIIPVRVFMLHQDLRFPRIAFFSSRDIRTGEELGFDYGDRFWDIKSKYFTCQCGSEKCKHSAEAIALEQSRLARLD
#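 Step 1: enzyme (final 20 nM) with compound, 15 min RT. Step 2: substrate peptide 500 nM and SAM 20 uM, 2 h RT. Step 3: anti-H3K9me1 antibody and AlphaScreen beads, 10 min, then plate read.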
# PI5P4Ka inh: PI5P4K alpha (human) kinase inhibition; P48426; PI5P4Kalpha enzyme, ADP-Glo luminescence, 60 min; active compounds read low; max response, %; 330,000 compounds, 1.2% hits; active means max response of -50% or lower; inconclusive means between -30% and -50%; inactive means -30% or higher; further: value at the top dose of about 77 µM; on the % scale 0 is the no-effect control and ±100 the full control effect
# Target sequence (P48426 whole entry, looked up): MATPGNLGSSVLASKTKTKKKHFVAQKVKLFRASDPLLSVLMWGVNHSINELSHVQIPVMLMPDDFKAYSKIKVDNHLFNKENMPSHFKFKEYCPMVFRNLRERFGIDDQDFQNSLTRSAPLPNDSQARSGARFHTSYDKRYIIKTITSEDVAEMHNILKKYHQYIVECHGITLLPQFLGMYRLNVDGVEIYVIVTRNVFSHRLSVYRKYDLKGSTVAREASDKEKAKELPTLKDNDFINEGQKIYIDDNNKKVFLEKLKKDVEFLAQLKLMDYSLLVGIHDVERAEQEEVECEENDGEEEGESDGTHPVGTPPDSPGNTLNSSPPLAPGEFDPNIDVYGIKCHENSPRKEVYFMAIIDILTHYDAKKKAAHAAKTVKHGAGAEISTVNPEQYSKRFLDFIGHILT
#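 Quantitative HTS of the MLSMR library against PI5P4Kalpha with substrate. ATP added last at 5 microM final; room temperature, 60 minutes. Remaining ATP depleted, ADP converted and read as luminescence.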
# BAZ2B block: BAZ2B (human) inhibition; Q9UIF8; AlphaScreen BAZ2B-H3K14Ac peptide displacement; 360,000 compounds, 4.4% hits; Potency, µM (series often up to 114 µM), without a hit: at the highest dose activity change, negative = inhibition, hits mostly inhibitors; AID 504333; further: potency means the concentration at half of the fitted maximal effect; on the % scale 0 is the no-effect control and ±100 the full control effect; nearly all actives have a fitted effect of over 60% in size
#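 Multi-concentration screen (max 110 uM) measuring displacement of acetylated histone H3 peptide from BAZ2B by AlphaScreen, using 50 nM protein, 50 nM peptide and 10 ug/mL streptavidin donor plus Ni-chelate acceptor beads.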
# JMJD2A Tudor inh: blocks the human JMJD2A Tudor domain; O75164; 390,000 compounds, 4.4% hits; AlphaScreen JMJD2A-Tudor / H3K4me3 peptide binding; Potency, µM (highest dose often 114 µM), for the others: at the top dose activity change, negative = inhibition, most hits filed as inhibitors; further: potency means the concentration at half of the fitted maximal effect; on the % scale 0 is the no-effect control and ±100 the full control effect; nearly all actives have a fitted effect of over 50% in size
# PLK1 PBD inh: PLK1 (human) polo-box domain binding inhibition | 360,000 compounds, 2.8% hits | Plk1 PBD binding of FITC phosphopeptide, fluorescence polarization | Potency, µM, for inactives: max response, negative = inhibition, actives largely listed as inhibitors | P53350; further: potency means the concentration at half of the fitted maximal effect; series mostly up to about 57 µM; on the % scale 0 is the no-effect control and ±100 the full control effect; nearly all actives have a fitted effect of over 65% in size
# Active calls of the source: *; ? = inconclusive; · = no result given; [ ] = dose if it differs, or a comment. A selection: hits, their analogues and other compounds. The true share with any hit is near 12%. Unless noted, the call rests on the fitted dose curve; in most records, active means well fitted curve in the direction sought with a large enough effect; inconclusive means small, poorly fitted or top-dose-only effect, or another doubt; inactive means no such curve, though single readings can be large; an effect the other way counts as inactive or inconclusive.
SMILES,HP1b binding inh,G9a inh,PI5P4Ka inh,BAZ2B block,JMJD2A Tudor inh,PLK1 PBD inh
COCc1nc2ccccc2n1CCc1ccccc1,27%,8%,5,2%,-8%,-11%
O=C(NN(C(=O)C1CC1)c1nc2ccccc2s1)C1CC1,1%,?,-4,-39%,-16%,27µM*
O=C(CNS(=O)(=O)c1ccccc1)N/N=C\c1ccc(Cl)cc1,?,13%[59 µM],-10,7%,-33%[57.1 µM],24µM*
COCCNC(=S)N1CCN(c2nc(-c3ccc(Cl)cc3)cs2)CC1,6%,?,0,-31%,32µM*,24µM*
CC(Oc1ccccc1)C(=O)OCC(=O)N1CC(=O)Nc2ccccc21 (stereo not given),45%,10%,-4,-14%,1%,-16%
O=C(NC1CC(=O)N(c2cccc(F)c2)C1)C(c1ccccc1)c1ccccc1 (stereo not given),37%,1%[59 µM],·,3%,1%,·
CC(C)=CCC[C@](C)(O[C@@H]1O[C@H](CO)[C@@H](O)[C@H](O)[C@H]1O)[C@H]1CC[C@]2(C)[C@@H]1[C@H](O)C[C@@H]1[C@@]3(C)CC[C@H](O[C@@H]4O[C@H](CO)[C@@H](O)[C@H](O)[C@H]4O[C@@H]4O[C@H](CO)[C@@H](O)[C@H](O)[C@H]4O)C(C)(C)[C@@H]3[C@@H](O)C[C@]12C,·,31%[59 µM],·,·,·,·
O=C(NNC(=O)c1cccc(C(F)(F)F)c1)c1ccncc1,15%,25µM*,-12,?,-18%,-5%
COc1cc(/C=N/NC(N)=O)cc([N+](=O)[O-])c1O,-17%,?,-56*,?,-24%,-9%
COc1ccc(N2CCN(CC(=O)Nc3c(C)cccc3C)CC2)cc1,·,·,3,·,·,3%
CC(C)N1C(=O)CC(Nc2cccc3cccc(N)c23)C1=O (stereo not given),-23%,45µM*,-26,?,?,?
Cc1ccc(S(=O)(=O)Cc2ccc(C(=O)O)o2)cc1,-68%,13µM*,-26,50µM*,45µM*,19µM*
CCCCNC(=O)[C@H]1C[C@H]1[C@@H](O)[C@H](CO)NC(=O)[C@H](Cc1ccccc1)NC(=O)OC(C)(C)C,68%,21%,9,-1%,-6%,-17%
COc1cc(/C=N/NC(=O)/C(=C\c2ccc([N+](=O)[O-])cc2)NC(=O)c2ccccc2)cc(OC)c1O,2%,45µM*,-7,-37%,?,-7%
COCCN(CC(=O)NCC1CCCO1)C(=O)CCC(=O)Nc1cc(C)ccn1 (stereo not given),47%,28µM*,4,22%,-8%,-3%
O=C(CN1C(=O)C(=O)N(Cc2ccco2)C1=O)c1c[nH]c2ccccc12,18%,50µM*,-28,-12%,-21%,27µM*
CCc1c(C)nc(SCc2nc(-c3ccccc3)no2)[nH]c1=O,52%[57 µM],-2%[59 µM],·,-2%,-4%,·
Fc1cccc(Cl)c1CNn1cn[nH]c1=S,55%,8.9µM*,0,-34%,50µM*,4%
Cc1ccc(N2CCN(S(=O)(=O)c3ccc(C)cc3)CC2)cc1,30%,8%,-1,-31%,-17%,-25%
CCCOc1ccc(C(=O)OCCN2CCCCC2)c(O)c1,36%,·,7,·,-13%,-4%
CCN1C[C@@H]2[C@@H]3C(=O)N(Cc4ccccc4)C(=O)[C@@H]3[C@](C)(C1=O)N2C(=O)c1ccc(Cl)cc1,40%,·,-2,·,-14%,-5%
C[C@H](CCCC(C)(C)O)[C@H]1CC[C@H]2[C@@H]3CC=C4C[C@@H](O)CC[C@]4(C)[C@H]3CC[C@]12C,·,5%[12.7 µM],·,·,·,·
O=C(c1ccco1)[C@@H]1[C@@H]2C(=O)N(c3ccc(F)cc3)C(=O)[C@@H]2[C@H]2C=Cc3ccccc3N21,-26%,6.3µM*,-24,-37%,?,?
COc1ccc2c(c1)N(C[C@@H](C)CN(C)C)c1ccccc1S2,·,7.9µM*,·,·,·,·
CC(=O)NN1C(=O)/C(=C\c2ccc(C)cc2)SC1=S,22%,15%[59 µM],·,-4%,-3%,-3%
SMILES,HP1b binding inh,G9a inh,PI5P4Ka inh,BAZ2B block,JMJD2A Tudor inh,PLK1 PBD inh
Cc1ccc(Nc2cc(C)nc3ncnn23)cc1,28%,71µM*,-6,-18%,-13%,-12%
COc1ccc([C@H]2[C@H](C(=O)OC(C)(C)C)N3N=Cc4ccccc4C3C23C(=O)c2ccccc2C3=O)c(OC)c1 (stereo not given in full),-16%,?,2,?,?,-25%
Nc1ccc(SC(F)(F)F)cc1,29%,50µM*,-15,5%,1%,-14%
O=C(N/C(=C\c1ccccc1)C(=O)N1CCCCCC1)c1ccccc1,?,2%,-8,-3%,?,30µM*
C#C[C@]1(O)CC[C@@H]2[C@H]3CCC4=CC(=O)CC[C@H]4[C@H]3C(=C)C[C@@]21CC,·,3%[12.7 µM],·,·,·,·
O=C(O)c1cnc(-c2ccccc2)nc1Sc1ccc(Cl)cc1,8%,25%[12.7 µM],14,-5%,-28%,21µM*
COc1ccccc1C(=O)Nc1ccnn1C1CCN(Cc2cnn(C)c2C)CC1,37%,·,0,-11%,-7%,-2%
CC(=O)c1c(N2CCOCC2)nc(=O)n(-c2ccccc2)c1C,13%,45µM*,·,1%,-29%,-3%
CCC1CCc2sc(C(=O)N(C)CC(=O)Nc3ccc(OC)cc3)cc2C1 (stereo not given),31%,-9%,-8,2%,-17%,-11%
COC(=O)C1=C(C)N(Cc2ccccc2)C(=O)/C1=C\c1ccco1,?,28µM*,-10,18µM*,?,-15%
COc1ccc(-c2nc3cnc(Nc4cccc(OC)c4)nc3n(C[C@H]3CCCO3)c2=O)cc1,·,0%[0.501 µM],·,·,·,·
COc1ccc2cc(CNCCOCCOCCNCc3ccc4cc(OC)ccc4c3)ccc2c1,1%,·,-6,·,-19%,-1%
O=C(O)c1cnn2c(C(F)(F)F)cc(-c3ccco3)nc12,20%,50µM*,·,-32%,20µM*,-4%
COc1ccccc1N1CCN(Cc2ccc(O)c3ncccc23)CC1,-11%,?,·,4.5µM*,13µM*,-4%
O=C(NCCc1ccccc1)C1CC(=O)N(c2ccc3c(c2)OCCO3)C1 (stereo not given),17%,-7%,-3,6%,-11%,-3%
